# Rows were chosen to be rich in hits. Some 7.1% of all compounds tested hit in one or more screens of this group.
# SW480 rerep: inducers of DNA re-replication in SW480 colon cancer cells; SW480 DNA re-replication, Hoechst DNA content imaging, 48 h; Potency, µM (top dose mostly 46.1 µM), without a hit: at the top dose re-replication activation, most hits filed as activators; 340,000 tested, 1.8% active; note: % of control where 0% means no effect; nearly all actives have a fitted effect of over 55% in size
#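 Readout is total intensity of Hoechst-stained nuclei, excited at 405 nm and collected at 500-530 nm. Compound treatment lasted 48 hr at 37 C in 5% CO2 before staining.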
# ELG1 genotox: induces genotoxicity in HEK293T cells with luciferase-tagged ELG1; 330,000 tested, 1.3% active; AID 504466; HEK293T ELG1-luciferase reporter, luminescence, 16 h; Potency, µM (titrated, usually from 46 µM), for the others: at the top dose activity change, positive = activation, actives largely listed as activators; note: % of control where 0% means no effect; nearly all actives have a fitted effect of over 60% in size
#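 ELG1-luciferase HEK293T cells, 2,000/well; compound pinned in; 16 hr, 37 °C, 5% CO2; ONE-Glo, 30 min RT; luminescence on CCD imager.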
# MCF10A rereplic: DNA re-replication induction in MCF 10a cells. MCF 10A DNA re-replication, Hoechst nuclear intensity, 48 h. Potency, µM (series often up to 46.1 µM), for the others: top-dose activity, positive = re-replication, actives largely listed as activators. 350,000 tested, 2.9% active. AID 624296; note: % of control where 0% means no effect; nearly all actives have a fitted effect of over 50% in size
# AT treatment: potential ataxia-telangiectasia treatment. Potency, µM (series often up to 57.5 µM), without a hit: at the top dose activation, most hits filed as activators. AID 485349. 320,000 tested, 0.19% active. F2112 A-T fibroblasts, KAP-1 phosphorylation AlphaLISA; neocarzinostatin DNA damage 30 min before lysis; note: % of control where 0% means no effect; nearly all actives have a fitted effect of over 45% in size
#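 ATM-like activity read as KAP-1 phosphorylation via AlphaLISA donor/acceptor antibody pairs after lysis and 6 hr at 25C. Cells were ATM-null patient fibroblasts (F2112, hTERT), dosed 60 min, then exposed to the DSB inducer NCS for 30 min.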
# ELG1 repair inh: inhibitors of ELG1-dependent DNA repair in HEK293T cells. 330,000 tested, 2.3% active. AID 504467. HEK293T ELG1-luciferase reporter, luminescence, 16 h; DNA damage induced by 5-fluorouridine. Potency, µM (top dose mostly 46.1 µM), for the others: at the highest dose activity change, negative = inhibition, hits mostly inhibitors; note: % is set by controls: 0 for no effect and ±100 for the full control effect; nearly all actives have a fitted effect of over 55% in size
#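 Reporter activity after DNA damage by 5-fluorouridine is monitored. Compound-treated cells incubate 16 hr at 37 °C, then ONE-Glo is added for 30 min before luminescence reading.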
# p53 reactivation: re-activators of mutant p53; 320,000 tested, 0.063% active; H1299 p53-A138V BP100-luciferase reporter, luminescence, 24 h; Potency, µM (titrated, usually from 92.2 µM), inactives show top-dose activity change, positive = activation, actives largely listed as activators; note: % of control where 0% means no effect; nearly all actives have a fitted effect of over 45% in size
#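 H1299 (p53-null), stable ts p53-A138V + BP100-Luc; 1000 cells/well, Opti-MEM/10% FBS; cpd 4 pt, 1:5; 24 h, 37 deg C, 5% CO2; detection reagent 10 min RT; luminescence.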
# Active calls of the source: *; ? = inconclusive; / = no result given; [ ] = another dose, or the depositor's remark. Calls come from the whole dose curve; as a rule, active = well fitted curve in the direction sought with a large enough effect; inconclusive = small, poorly fitted or top-dose-only effect, or another doubt; inactive = no such curve, though single readings can be large; an effect the other way counts as inactive or inconclusive. Potency is the fitted concentration of half-maximal effect.
SMILES,SW480 rerep,ELG1 genotox,MCF10A rereplic,AT treatment,ELG1 repair inh,p53 reactivation
Oc1[nH]c2ccc(Br)cc2c1N=NC(=S)Nc1ccc(F)cc1,?,-15%,1%,0%,?,-8%
COc1cccc(C2=CC(c3ccccc3)n3nnnc3N2)c1 (configuration not stated),2%,11%,2%,18%,3%,1%
O=c1c2ccc([N+](=O)[O-])cc2ncn1CCOc1ccc(Cl)cc1,-9%,-16%,?,-3%,?,7%
CC1=C(CO)C(=O)OC([C@@H](C)C2CC[C@H]3C4C[C@H]5O[C@]56[C@@H](O)C=CC(=O)[C@]6(C)C4CC[C@]23C)C1 (some centres not stated),?,-22%,2.3µM*,5%,9.2µM*,-14%
CCOc1cc2c3c(c1)C1(OCCO1)C(=O)N3C(C)(C)CC2C (configuration not stated),-6%,-1%,13%,6%,1%,-7%
COC(=O)c1cc(=O)n(Cc2ccco2)c(=Nc2ccc(F)c(Cl)c2)s1,?,-8%,7.3µM*,-2%,?,-21%
CC1=NN(c2ccc(Br)cc2)C(=O)/C1=C/c1cccs1,?,-3%,18µM*,-7%,?,17%
CC(C)(C)c1cnnn1-c1ccc(C(=O)CCl)cc1,?,-2%,16µM*,-8%,-23%,-22%
Cc1ccc2cccc(NC(=S)NC(=O)c3ccccc3)c2n1,16µM*,0%,?,9%,4%,4%
O=C(/C=C/c1cccc(Cl)c1)c1ccc([N+](=O)[O-])o1,1.5µM*,-46%,2.3µM*,-5%,7.3µM*,-18%
S=C(Nc1ccc(Cl)c(Cl)c1)NC1CCCCC1,3.3µM*,-4%,80%,14%,?,14%
COc1ccc(O[C@H]2C=C[C@@H](c3ccccc3)O[C@@H]2COC(=O)CC/C(C)=N/O[C@H](C)c2cn([C@@H]3COC[C@H]3O)nn2)cc1,-4%,-7%,?,6%,26µM*,-3%
C[C@@H]1COC(=O)[C@H](Cc2ccc(F)cc2)CC/C=C/C[C@@H](CC(=O)N[C@@H](CO)Cc2ccccc2)C(=O)N1,?,-2%,2%,7%,-13%,-1%
Cc1ccc(C)c(N2CCN(C(=O)Nc3ccc4c(c3)N(C)C(=O)CS4)CC2)c1,2%,-11%,3%,3%,6.5µM*,2%
O=C1c2ccccc2CN1c1ccccc1,-9%,?,-1%,-6%,?,8%
CC(C)(C)OC(=O)NCCCC[C@H](NC(=O)c1nc[nH]c1C(=O)N1CCc2ccccc2C1)C(=O)OC(C)(C)C,-53%[9.22 µM],-9%,17%,6%,8.2µM*,-5%
COc1cccc(/C=C2\SC(=O)NC2=O)c1OCc1ccc(C(=O)O)cc1,-7%,0%,21%,4%,-7%,5%
COc1cc(C(=O)Oc2cccc(Nc3ncnc4ccccc34)c2)cc(OC)c1OC,13%,0%,-3%,-4%,2.9µM*,?
Cc1ccccc1-n1c(C)n[nH]c1=S,15µM*,1%,9.2µM*,-3%,2%,-5%
O=C1NC[C@H](c2ccccc2)OC(=O)[C@H](Cc2ccc(F)cc2)CC/C=C/C[C@@H]1CC(=O)N(CCO)Cc1ccccc1,10%,-12%,?,2%,12µM*,-1%
CC(C)(C)OC(=O)C[C@@H]1C/C=C\C[C@@H](CC(=O)N[C@@H](CO)Cc2ccccc2)C(=O)NC[C@@H](c2ccccc2)OC1=O,0%,-5%,13%,-8%,7.3µM*,7%
Cc1ccc(CCNS(=O)(=O)c2ccc3c(c2)NC(=O)C(C)C(=O)N3)cc1 (configuration not stated),0%,0%,14%,-7%,2%,/
COc1ccc2nc(C)cc(NCCN3CCOCC3)c2c1,-16%,1%,0%,12%,2%,-7%
CN(c1ccccc1)S(=O)(=O)c1cc(C(=O)NCCCn2ccnc2)ccc1Cl,0%,-1%,-6%,-1%,-1%,-3%
CC1CCCC(C)N1C(=O)CSc1nnc(COc2ccc(F)cc2)o1 (configuration not stated),-1%,-8%,1%,0%,10%,2%
SMILES,SW480 rerep,ELG1 genotox,MCF10A rereplic,AT treatment,ELG1 repair inh,p53 reactivation
COc1cc(Cl)c(C)cc1NC(=O)CCN1C(=O)NC(C)(C)C1=O,?,0%,21%,7%,17%,-2%
CCOc1ccc(CSC(=N)N)cc1Cl,?,-20%,18µM*,-1%,8%,6%
COc1ccc(C2=C(C=Nc3c(C)n(C)n(-c4ccccc4)c3=O)C(c3ccccc3C)c3ccccc3O2)cc1OC (configuration not stated),-4%[9.22 µM],-9%,8%,3%,2.9µM*,-2%
Cc1ccccc1CN(C)C(=O)COC(=O)c1ccc2[nH]c(C)c(C)c2c1,-4%,-4%,23%,-11%,26µM*,12%
CCc1ccc(C(=O)Nc2ccc3c(c2)n(C)c(=O)n3C)cc1,-2%,18µM*,?,10%,?,/
O=C1c2ccccc2C(=O)N1CCc1nc(-c2ccccn2)no1,-12%,12%,-1%,5%,?,17%
COc1cc(C2CC(=O)Oc3c2c(=O)n(C)c2ccccc32)cc(OC)c1OC (configuration not stated),-32%,3%,6%,1%,-4%,2%
CN1C(=O)C2(C(C#N)=C(N)N(c3cc(Cl)cc(Cl)c3)C3=C2C(=O)CCC3)c2ccccc21 (configuration not stated),-1%,-26%,-4%,0%,10µM*,-1%
Cc1ccc2oc(C(=O)N(C)Cc3ccc(C)o3)c(C)c2c1,?,12%,23µM*,20%,?,?
CCN1CCN(Cc2ccc(NC(=O)c3ccc(C)c(NC(=O)c4cncc(-c5cccs5)c4)c3)cc2C(F)(F)F)CC1,?,/,5.2µM*,/,/,/
CCCCNC(=O)c1cc2c(=O)n3cccc(C)c3nc2n(Cc2ccncc2)c1=N,-1%,7%,18%,-3%,-3%,0%
COc1ccc(N2CCN(c3cc(C)c4ccc(O)cc4n3)CC2)cc1,-10%,2%,11%,-3%,-6%,6%
O=C(Nc1ccc2c(c1)OCO2)Nc1ccc(Br)cn1,-4%,7.3µM*,?,-2%,?,?
CCOC(=O)c1cccc(NC(=O)c2ccc(-n3cnnn3)cc2)c1,-14%,-4%,-12%,-3%,15%,-1%
COc1ccc(N2C(=O)CC(Sc3n[nH]c(-c4cccc(C)c4)n3)C2=O)cc1 (configuration not stated),-49%,-4%,110%,-3%,?,15%
O=S(=O)(N/N=C/c1ccccc1OCc1ccc(Cl)cc1)c1ccccc1,?,15%,3.3µM*,2%,?,?
